Measurements reported in PubChem BioAssay (NCI).
About 83,000 compounds went through this panel and 20% of them were active in at least one assay; those are over-represented in the sample as a whole.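 In brief: 96-well plates, 48 h treatment, single concentration, percent growth endpoint.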 Values without a mark were called inactive. Activity calls are given as the source filed them. How the source made its calls: active means growth percent below 10; inactive means the rest.

Experiments:
Experiment in all cases: NCI-60 one-dose screen, 48 h (100 = growth as untreated, 0 = no growth, -100 = all killed)
[1] = tested on: SK-MEL-2 melanoma; conditions: 10 µM unless noted
[2] = tested on: EKVX NSCLC; conditions: 10 µM unless noted
[3] = tested on: SN12C renal; conditions: 10 µM unless noted
[4] = tested on: TK-10 renal; conditions: 10 µM unless noted
[5] = tested on: ACHN renal; conditions: 10 µM unless noted
[6] = tested on: CAKI-1 renal; conditions: 10 µM unless noted
[7] = tested on: A498 renal; conditions: 10 µM
[8] = tested on: CCRF-CEM leukemia; conditions: 10 µM unless noted
[9] = tested on: MOLT-4 leukemia; conditions: 10 µM unless noted
[10] = tested on: RPMI-8226 leukemia; conditions: 10 µM unless noted
[11] = tested on: OVCAR-8 ovarian; conditions: 10 µM unless noted
[12] = tested on: OVCAR-5 ovarian; conditions: 10 µM unless noted
[13] = tested on: OVCAR-4 ovarian; conditions: 10 µM unless noted
[14] = tested on: SK-OV-3 ovarian; conditions: 10 µM unless noted
[15] = tested on: IGROV1 ovarian; conditions: 10 µM unless noted
[16] = tested on: OVCAR-3 ovarian; conditions: 10 µM unless noted
[17] = tested on: HS 578T breast; conditions: 10 µM unless noted
[18] = tested on: UO-31 renal; conditions: 10 µM unless noted
[19] = tested on: HL-60(TB) leukemia; conditions: 10 µM unless noted
[20] = tested on: SR leukemia; conditions: 10 µM unless noted

| Compound | growth [1] | growth [2] | growth [3] | growth [4] | growth [5] | growth [6] | growth [7] | growth [8] | growth [9] | growth [10] | growth [11] | growth [12] | growth [13] | growth [14] | growth [15] | growth [16] | growth [17] | growth [18] | growth [19] | growth [20] |
| --- | --- | --- | --- | --- | --- | --- | --- | --- | --- | --- | --- | --- | --- | --- | --- | --- | --- | --- | --- | --- |
| CCOC(=O)CCC(NC(=O)C(Cc1ccc(N(CCCl)CCCl)cc1)NC=O)C(=O)OCC (centres undefined) | -64.3% (active) | 55.4% | 3.28% (active) | 111% | -33.9% (active) | 10.5% | 128% | 17.6% | 5.13% (active) | 30.6% | 44.5% | 42.9% | 61.4% | 135% | 67.2% | -17.4% (active) | 51.8% |  |  |  |
| CC(C)(C)C(=O)OCOP(=O)(OCOC(=O)C(C)(C)C)C1CCCN(O)C1=O (centres undefined) | 24.9% |  | 2.67% (active) | 2.8% (active) | 8.69% (active) | 5.9% (active) | -24.3% (active) | 9.89% (active) | 3.92% (active) | -18% (active) | 5.69% (active) | 32.5% | 11.2% | 12.2% | -4.01% (active) | 4.08% (active) |  | 5.91% (active) | -21% (active) | 13.7% |
| CCOC(=O)CCN(C)C1=Nc2ccc(Cl)cc2C(c2ccccc2)=[N+]([O-])C1 | 93.5% | 102% | 98.5% |  | 110% |  | 71.8% | 99.6% | 94.1% | 106% | 101% | 109% | 99.4% | 106% | 107% | 110% | 96% | 78.6% | 91.3% | 85.8% |
| O=C1C(N2CC2)=C(N2CC2)C(=O)C(N2CC2)=C1N1CC1 | -24.2% (active) | 22.9% |  | 2.35% (active) | -45.9% (active) | 7.04% (active) | -75.4% (active) | 39.2% | 32.9% | 37.7% | 0.671% (active) | -60.6% (active) | 51.7% | -30.6% (active) | -23.5% (active) | 4.7% (active) | 14.3% | -56.2% (active) | 21.8% | 2.9% (active) |
| CCCCNC(c1ccc(Cl)cc1)C(O)c1ccc(Cl)cc1 (centres undefined) | 62.5% | 53.9% |  | 56.8% | 35.2% | 30.3% | 57.8% | 29.7% | 9.52% (active) | -15.1% (active) | 49% | 56% | 65.9% | 79.6% | 27% | 55.6% | 64.2% | 36.9% | 19.6% | -34.2% (active) |
| COC(=O)CC[C@H](Cc1ccccc1)NC(=O)c1csc([C@@H](C[C@H](C(C)C)N(C)C(=O)[C@@H](NC(=O)[C@H]2CCCCN2C)C(C)C)OC(C)=O)n1 | 54.1% | 44.1% | 43.8% |  | 23.9% |  | 5.63% (active) | 19.8% | 9.45% (active) | 37.3% | 28.1% | 76.2% | 52.3% | 35.4% | 15.3% | -3.19% (active) | 38.2% | 49.7% | 4.63% (active) | 13.9% |
| CCC(=O)Nc1ccc(Cl)c(Cl)c1 | 94.3% | 98.4% |  | 86.3% | 98.2% | 96.8% | 89.7% | 103% | 97.9% | 106% | 100% | 92.9% | 118% | 104% | 104% | 107% | 110% | 89% | 92.4% | 95.5% |
| COc1cc([C@@H]2c3cc4c(cc3[C@H](OC(C)=O)[C@H]3COC(=O)[C@@H]23)OCO4)cc(OC)c1OC | 40.2% | 33.1% |  | 41.8% | 29.8% |  | -15.7% (active) | 22.6% | 16.4% | 23.6% | 6.28% (active) | 26.4% | 29.9% | -10.2% (active) | 16.8% | 13.2% | 7.08% (active) | 38.9% | -1.71% (active) | 15.6% |
| c1cnc2[nH]cc(-c3csc(-c4cn(CCCCN5CCCCC5)c5ccccc45)n3)c2c1 | 97.6% | 83.1% | 75.2% |  | 98.5% |  | 95.7% | 62.9% | 56.4% | 52.5% | 87.3% | 96.3% | 83.8% | 109% | 44.9% |  |  | 49.2% | 47.9% | -23.5% (active) |
| CC(=O)[C@H]1CC[C@H]2[C@@H]3CC[C@H]4C[C@H](N)CC[C@]4(C)[C@H]3CC[C@]12C | 89.8% | 76.9% |  | 82.6% | 82.9% |  | 78.6% | 102% | 61.7% | 58.9% | 90% | 82.7% | 84.1% | 109% | 81.6% | 74.5% | 82% | 63.1% |  | 32.3% |
| C=CCCCCCCCCC(=O)[O-].C=CCCCCCCCCC(=O)[O-].[Zn+2] | 111% | 98.7% | 101% |  | 101% | 90% |  | 104% | 103% |  | 96.6% | 106% | 115% |  | 105% | 118% | 105% |  | 95.1% |  |
| CNC(=O)Oc1ccc(C(C)(C)C)cc1OC(=O)NC | 70.7% | 82.1% | 95.2% |  | 106% |  |  | 96.6% | 81.6% | 95.5% | 100% | 108% | 96.3% | 88.4% | 104% | 102% | 106% | 94.9% | 85.8% | 87.9% |
| O=C(NCCN1CC1)C(=O)NCCN1CC1 | 97.1% |  | 87.3% | 83.6% | 67.9% | 20.9% | 105% | 56.8% | 55.3% | 98.5% | 69.3% | 104% | 106% | 98% | 78.5% | 99.6% |  | 96.4% | 63.1% | 19% |
| CC(=O)O[C@H](C[C@H](C(C)C)N(C)C(=O)[C@@H](NC(=O)[C@H]1CCCCN1C)C(C)(C)C)c1nc(C(=O)N[C@@H](Cc2ccccc2)C[C@H](C)C(=O)O)cs1 | 21.8% | 39.7% | 17.9% |  | 29% |  | -6.47% (active) | 1.05% (active) | 6.26% (active) | 16.8% | 8.74% (active) | 32% | 41.6% | 28.6% | 18.9% | -14.6% (active) | 16.7% | 43% | -26% (active) | 2.59% (active) |
| C#Cc1ccc2c(c1)C(c1ccccc1F)=NCC(=O)N2C | 19.4% | 48.9% |  | 75.5% | 56.9% | 55.1% | 19.2% | 58.8% | 42.8% | 71.9% | 63.9% | 85.5% | 84.9% | 34% |  | 12.1% | 64.1% | 72.5% | 10.2% | 37.8% |
| COc1cc2c(cc1OCCCCn1c(-c3cccs3)nc3ccccc31)N=C[C@@H]1CCCN1C2=O | -52.4% (active) | 4.43% (active) | 2.49% (active) |  | -10% (active) | -22% (active) |  | -25.7% (active) | 20.8% | -46.8% (active) | -0.203% (active) | 0.96% (active) | -21.3% (active) | 24.9% |  | -10.9% (active) | -5.13% (active) | -58.3% (active) |  | 32% |
| CC[C@H](C)[C@@H]1OC(=O)C(C)(C)[C@H](O)[C@H](Cc2ccccc2)OC(=O)[C@H](C(C)C)OC(=O)[C@@H](NC(=O)c2cccc(NC=O)c2O)[C@@H](C)OC1=O | 36.2% | 29.9% |  | 49.8% | 46.4% | 38.7% | 67.2% | 36.7% | 37.7% | 29% | 51.3% | 103% | 28.7% | 60.7% | 53.6% | 48.2% | 73.4% | 47.3% | 60% | 43.3% |
